Only some compounds are listed: those with a hit (about 2.8% of all), similar ones and a draw of the others.
Pol beta inh = DNA polymerase beta (human) inhibition; P06746; Potency, µM (top dose mostly 114 µM), for the others: top-dose activity change, negative = inhibition, hits mostly inhibitors; AID 485314; 340,000 tested, 1.3% active; Pol beta primer extension/strand displacement, fluorescence kinetic; note: potency is the fitted concentration of half-maximal effect; % is set by controls: 0 for no effect and ±100 for the full control effect
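Homogeneous kinetic assay of primer extension and strand displacement by 10 nM Pol beta, preincubated 15 min at room temperature with compound before 50 nM substrate (final) was added. Read at 0 and 10 min; four-parameter Hill fit.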
PI5P4Ka inh = blocks human PI5P4K alpha kinase activity; max response, %; 330,000 tested, 1.2% active; PI5P4Kalpha enzyme, ADP-Glo luminescence, 60 min; hits give low values; active = max response of -50% or lower; inconclusive = between -30% and -50%; inactive = -30% or higher; note: value at the top dose of about 77 µM; % is set by controls: 0 for no effect and ±100 for the full control effect
Target sequence (P48426 whole entry, looked up): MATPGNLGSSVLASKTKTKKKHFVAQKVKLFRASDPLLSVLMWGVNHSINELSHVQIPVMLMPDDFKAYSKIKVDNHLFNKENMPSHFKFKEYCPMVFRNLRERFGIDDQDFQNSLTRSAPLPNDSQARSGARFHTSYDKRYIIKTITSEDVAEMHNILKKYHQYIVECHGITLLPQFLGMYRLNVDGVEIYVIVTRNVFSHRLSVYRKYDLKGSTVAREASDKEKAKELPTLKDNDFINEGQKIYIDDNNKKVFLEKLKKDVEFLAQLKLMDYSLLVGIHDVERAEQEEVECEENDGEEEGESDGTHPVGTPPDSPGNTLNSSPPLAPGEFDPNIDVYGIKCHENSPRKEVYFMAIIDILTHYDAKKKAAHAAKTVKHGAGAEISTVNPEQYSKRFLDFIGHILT
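Human PI5P4Kalpha with substrate in 0.038 M HEPES pH 7.4, 0.28 mM EGTA, 0.1% CHAPS, 5% DMSO; reaction started with 5 microM ATP (final), 60 min at room temperature. ADP formed read by ADP-Glo luminescence.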
WRN helicase inh-1 = inhibitors of human WRN helicase; AID 651768; 360,000 tested, 0.46% active; WRN helicase unwinding, fluorescent forked duplex, kinetic; Potency, µM (highest dose often 114 µM), without a hit: at the highest dose activity change, negative = inhibition, actives largely listed as inhibitors; note: potency is the fitted concentration of half-maximal effect; % is set by controls: 0 for no effect and ±100 for the full control effect; nearly all actives have a fitted effect of over 55% in size
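WRN at 20 nM final preincubated with compound 15 min at room temperature; reaction started with 100 nM fluorophore/quencher forked duplex oligonucleotide and 2 mM ATP final. Unwinding followed kinetically by red fluorescence (ex 525, em 598 nm).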
Pol eta inh-1 = blocks human DNA polymerase eta activity; 390,000 tested, 1.2% active; recombinant Pol eta, fluorescent DNA replication assay; Q9Y253; Potency, µM (series often up to 114 µM), for the others: top-dose activity change, negative = inhibition, usual class: inhibitors; note: potency is the fitted concentration of half-maximal effect; % is set by controls: 0 for no effect and ±100 for the full control effect
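Pol eta at 10 nM preincubated with compounds 15 min at room temperature; reaction started with fluorescent substrate (50 nM final) and read kinetically at 0 and 10 min.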
POLI inh = blocks human DNA polymerase iota activity. AID 588590. 390,000 tested, 1% active. Q9UNA4. Potency, µM (titrated, usually from 115 µM), for the others: top-dose activity, negative = inhibition, usual class: inhibitors. Pol iota fluorescent replication assay, 10 min; note: potency is the fitted concentration of half-maximal effect
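Fluorescent replication assay read twice, at 0 min and 10 min after adding 50 nM (final) substrate. Enzyme (10 nM) and compounds were first incubated 15 min at room temperature; enzyme-free buffer wells were negative controls.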
Pol kappa inh-1 = DNA polymerase kappa (human) inhibition; purified Pol kappa, fluorescent DNA synthesis assay, 10 min; 400,000 tested, 0.53% active; Q9UBT6; Potency, µM (titrated, usually from 107 µM), without a hit: top-dose activity, negative = inhibition, hits mostly inhibitors; note: potency is the fitted concentration of half-maximal effect; % is set by controls: 0 for no effect and ±100 for the full control effect
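Here, compound and 10 nM enzyme are combined for 15 min at room temperature; adding 50 nM substrate (final) starts DNA synthesis, tracked by fluorescence at 0 and 10 min against buffer-only wells.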
BAZ2B inh = confirmation of human BAZ2B bromodomain inhibitors; shares compounds with Pol kappa inh-1; AlphaScreen BAZ2B / biotin-H3K14Ac peptide displacement; Potency, µM, actives largely listed as inhibitors; 25 tested, 100% active; calls by dose curve
BAZ2B bead ctr = interferes with AlphaScreen signal in BAZ2B counterscreen | shares compounds with Pol kappa inh-1 | AlphaScreen biotin-His6 peptide bead counterscreen, signal decrease | Potency, µM (doses to about 57.1 µM), without a hit: at the top dose activity change, negative = inhibition, most hits filed as inhibitors | 25 tested, under 10 active | AID 588859;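 active = clear concentration-dependent signal drop in the bead assay lacking the target, so a primary-screen artifact; inconclusive = weak, partial or single-dose response; inactive = no response, so a real primary hit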
PGK validate = TbPGK inhibition, hit validation; shares compounds with Pol kappa inh-1; TbPGK coupled GAPDH assay, Kinase-Glo luminescence; Potency, µM (series often up to 57.5 µM), for inactives: top-dose activity change, negative = inhibition, usual class: inhibitors; 500 tested, 79% active; note: potency is the fitted concentration of half-maximal effect; % is set by controls: 0 for no effect and ±100 for the full control effect; nearly all actives have a fitted effect of over 65% in size
Target sequence (P07378 whole entry, looked up): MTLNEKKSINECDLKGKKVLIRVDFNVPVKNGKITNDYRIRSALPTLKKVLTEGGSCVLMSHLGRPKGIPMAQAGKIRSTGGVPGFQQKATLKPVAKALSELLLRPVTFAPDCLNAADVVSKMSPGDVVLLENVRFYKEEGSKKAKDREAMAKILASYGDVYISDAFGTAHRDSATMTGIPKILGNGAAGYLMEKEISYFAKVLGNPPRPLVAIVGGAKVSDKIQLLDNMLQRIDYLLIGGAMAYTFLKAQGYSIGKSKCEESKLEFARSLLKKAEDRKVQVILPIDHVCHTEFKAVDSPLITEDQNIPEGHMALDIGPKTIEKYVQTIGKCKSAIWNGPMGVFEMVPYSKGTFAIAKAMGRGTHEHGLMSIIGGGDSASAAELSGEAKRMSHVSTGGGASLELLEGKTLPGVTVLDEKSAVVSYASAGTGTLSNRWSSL
POLI cherry-pick = Human Pol iota inhibitor confirmatory assay | shares compounds with Pol kappa inh-1 | AID 720496 | Potency, µM, hits mostly inhibitors | 1,500 tested, 77% active | Pol iota primer extension, TAMRA/BHQ fluorescence; note: potency is the fitted concentration of half-maximal effect
Pol kappa inh-2 = confirmation of human DNA polymerase kappa inhibitors. shares compounds with Pol eta inh-1. purified Pol-kappa, fluorescent strand-displacement substrate. Potency, µM, actives largely listed as inhibitors. 920 tested, 76% active; note: potency is the fitted concentration of half-maximal effect
Pol eta inh-2 = confirmation of human DNA polymerase eta inhibitors; shares compounds with Pol eta inh-1; Pol eta primer extension, TAMRA/BHQ fluorescence, 10 min; Potency, µM, actives largely listed as inhibitors; 2,600 tested, 64% active; AID 720502; note: potency is the fitted concentration of half-maximal effect
WRN helicase inh-2 = WRN helicase inhibition, cherry-pick retest | shares compounds with WRN helicase inh-1 | WRN helicase DNA unwinding, fluorescence kinetic | Potency, µM (top dose mostly 57.1 µM), for the others: at the top dose activity, negative = inhibition, most hits filed as inhibitors | 610 tested, 63% active | AID 720497; note: potency is the fitted concentration of half-maximal effect; nearly all actives have a fitted effect of over 65% in size
TO DNA binding = counter-screen for WRN helicase inhibitors: DNA binding; shares compounds with WRN helicase inh-1; thiazole orange DNA binding displacement, fluorescence; Potency, µM (titrated, usually from 57.1 µM), for the others: at the top dose activity change, negative = inhibition, actives largely listed as inhibitors; 610 tested, 10% active; AID 720499;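 note: drop in dye fluorescence marks compound binding to DNA; potency is the fitted concentration of half-maximal effect; % is set by controls: 0 for no effect and ±100 for the full control effect; nearly all actives have a fitted effect of over 60% in size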
BLM helicase inh = blocks human BLM helicase in WRN counterscreen; 610 tested, 60% active; Potency, µM (titrated, usually from 57.1 µM), without a hit: top-dose activity change, negative = inhibition, actives largely listed as inhibitors; Recombinant BLM helicase DNA unwinding, red fluorescence; shares compounds with WRN helicase inh-1; note: potency is the fitted concentration of half-maximal effect; nearly all actives have a fitted effect of over 60% in size
* marks the source's active call; other numbers are inactive results; i = inactive; u = inconclusive; x = no result shown; [ ] = another dose, or the depositor's remark. Unless noted, calls come from the whole dose curve; as a rule, active = well fitted curve in the direction sought with a large enough effect; inconclusive = small, poorly fitted or top-dose-only effect, or another doubt; inactive = no such curve, though single readings can be large; an effect the other way counts as inactive or inconclusive.

SMILES | Pol beta inh | PI5P4Ka inh | WRN helicase inh-1 | Pol eta inh-1 | POLI inh | Pol kappa inh-1 | POLI cherry-pick | Pol eta inh-2 | WRN helicase inh-2 | TO DNA binding | BLM helicase inh | others
CCCCCC[C@H]1C(=O)O[C@H](C)[C@H](NC(=O)c2cccc(NC=O)c2O)C(=O)O[C@@H](C)[C@@H]1OC(=O)CC(C)C | x | x | x | x | x | -13%[19.4 µM] | x | x | x | x | x
O=C(NCC1CC1)c1cc([N+](=O)[O-])cc([N+](=O)[O-])c1 | 24% | 2 | 0% | -8% | 145% | -4% | x | x | x | x | x
CCN1C(=O)C(=C/C=C/c2ccco2)C(=O)N(CC)C1=S | 14µM* | -97* | 28µM* | 3.5µM* | u | u | 17* | 7.6* | 22µM* | 98% | 19µM* | PGK validate=29µM*;Pol kappa inh-2=7.5*
COc1cccc(OC)c1-c1nn2c(-c3n[nH]c4c3CCC4)nnc2s1 | x | x | x | x | 5µM* | 79µM* | u | u | u | u | u
COC1C(O)C(C)OC(OC2C(Oc3cccc4c(O)c5c(=O)oc6ccc(C)c7c(=O)oc(c34)c5c67)OC(C)C(O)C2O)C1O (configuration not stated) | x | 10 | u | 10µM* | u | u | 21* | 43* | 19µM* | u | 63% | Pol kappa inh-2=4.2*
Cn1cccc1/C=C1\C(=O)NC(=O)N(Cc2ccco2)C1=O | 14µM* | -80* | 40µM* | 10µM* | 7.9µM* | 22µM* | 17* | 17* | 19µM* | -8% | 8.6µM*
CN1C(=O)C(=Cc2ccc(N3CCCCC3)o2)C(=O)N(C)C1=S | 11% | 3 | -26% | u | -6% | -10% | x | x | x | x | x
O=C1NC(=O)N(Cc2ccco2)C(=O)/C1=C/C=C/c1ccco1 | u | -83* | 20µM* | 4µM* | u | 14µM* | 6.7* | 4.8* | 11µM* | -7% | 6.1µM*
COc1ccc(CN2C(=O)NC(=O)/C(=C\c3ccco3)C2=O)cc1 | 13µM* | -77* | 22µM* | 8.9µM* | u | 25µM* | 27* | 27* | 19µM* | -14% | 8.6µM*
C=CCN1C(=O)/C(=C/c2ccc(Br)s2)C(=O)NC1=S | u | -94* | 56µM* | 20µM* | 18µM* | 79µM* | x | u | x | x | x
O=C1NC(=O)C(=Cc2cccs2)C(=O)N1 | x | -19 | u | -11% | u | -10% | x | x | x | x | x
O=C1NC(=O)N(Cc2ccc(F)cc2)C(=O)/C1=C\c1ccc([N+](=O)[O-])s1 | u | -79* | 40µM* | 28µM* | 14µM* | 32µM* | 42* | 17* | 15µM* | 27µM* | 19µM*
Cc1cc(/C=C2\C(=O)NC(=O)N(c3ccc(Cl)cc3)C2=O)c(C)n1-c1cccc(C(=O)O)c1 | u | u | u | 20µM* | 18µM* | -96% | 60* | 6.7* | x | x | x | Pol kappa inh-2=17*
C=CCN1C(=O)NC(=O)/C(=C/C=C/c2ccccc2)C1=O | -11% | u | u | -13% | 69% | -4% | x | x | x | x | x
O=c1cc(-c2ccc(O)c(O)c2)oc2c(C3O[C@H](CO)[C@@H](O)[C@H](O)[C@H]3O)c(O)cc(O)c12 (some centres not stated) | 20µM* | -23 | -6% | u | 28µM* | 20µM* | x | u | x | x | x | Pol kappa inh-2=19*
CCN1C(=O)C(=C2C=C(C)OC(C)=C2)C(=O)N(CC)C1=S | -10% | 2 | 1% | -9% | -6% | -3%[60.1 µM] | x | x | x | x | x
Clc1ccc(CC[C@H](Cn2ccnc2)Sc2c(Cl)cccc2Cl)cc1 | x | x | x | x | x | -13%[12 µM] | x | x | x | x | x
CCN1/C(=C/C=C/C2=[N+](CC)c3ccccc3C2(C)C)C(C)(C)c2ccccc21 | x | u | 4.7µM* | 32µM* | x | x | 38* | 67* | 22µM* | i | 22µM* | Pol kappa inh-2=67*
COCCCNC(=O)Cn1cc(/C=C2\C(=O)NC(=O)N(c3ccccc3F)C2=O)c2ccccc21 | 0% | -4 | -21% | -12% | 102% | 2% | x | x | x | x | x
O=C(NC1CC1)c1cc(-c2ccco2)nc2ccccc12 | u | -101* | 20µM* | 3.5µM* | u | 20µM* | x | x | 6.1µM* | u | 0.96µM* | BAZ2B inh=10*;BAZ2B bead ctr=u
CCCOCCN(C(=O)CCl)c1c(CC)cccc1CC | x | x | x | x | x | 15%[60.1 µM] | x | x | x | x | x
NC1C=CC=C(C(=O)O)C1 (configuration not stated) | 20%[57.1 µM] | -7 | 0% | u | 6%[58.9 µM] | u | x | x | x | x | x
COc1cccc(CN2CCC(n3nccc3NC(=O)CCOc3ccccc3)CC2)c1O | x | 3 | u | -9% | 0% | -12% | x | x | x | x | x
O=C(O)C1C(C(=O)O)C2(Cl)C(Cl)=C(Cl)C1(Cl)C2(Cl)Cl (configuration not stated) | x | -1 | 2%[11.6 µM] | -6% | 45µM* | 79µM* | x | u | x | x | x

Compound activity: PubChem BioAssay, National Center for Advancing Translational Sciences (NCATS)
